Data as given in PubChem BioAssay AID1619 (SRMLSC, 2009).
Hit rate of the full screen: of about 220,000 compounds, about 830 (0.38%) were called active.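 How the source made its calls: active means compound inhibiting the enzyme by more than half at any dose during confirmatory dose-response retesting; inconclusive means strong single-dose inhibitors picked by rank but not retested; inactive means the rest.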 Not all results are given here. Entries with a potency or affinity are not part of this list.

Each compound was assayed against Leucine aminopeptidase (Plasmodium falciparum (isolate 3D7)) (UniProt Q8IL11) (assay: P. falciparum M17LAP inhibitors, primary screen, biochemical, fluorogenic H-Leu-NHMec substrate, 1536-well (AID 1619;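 further: plate controls were full reaction with DMSO carrier for no effect and no enzyme background for full effect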)). Settings: recombinant M17LAP, H-Leu-NHMec fluorogenic kinetic assay; at 30 µM; active compounds read high.
Sequence of Leucine aminopeptidase (Plasmodium falciparum (isolate 3D7)) (Q8IL11 whole entry, looked up): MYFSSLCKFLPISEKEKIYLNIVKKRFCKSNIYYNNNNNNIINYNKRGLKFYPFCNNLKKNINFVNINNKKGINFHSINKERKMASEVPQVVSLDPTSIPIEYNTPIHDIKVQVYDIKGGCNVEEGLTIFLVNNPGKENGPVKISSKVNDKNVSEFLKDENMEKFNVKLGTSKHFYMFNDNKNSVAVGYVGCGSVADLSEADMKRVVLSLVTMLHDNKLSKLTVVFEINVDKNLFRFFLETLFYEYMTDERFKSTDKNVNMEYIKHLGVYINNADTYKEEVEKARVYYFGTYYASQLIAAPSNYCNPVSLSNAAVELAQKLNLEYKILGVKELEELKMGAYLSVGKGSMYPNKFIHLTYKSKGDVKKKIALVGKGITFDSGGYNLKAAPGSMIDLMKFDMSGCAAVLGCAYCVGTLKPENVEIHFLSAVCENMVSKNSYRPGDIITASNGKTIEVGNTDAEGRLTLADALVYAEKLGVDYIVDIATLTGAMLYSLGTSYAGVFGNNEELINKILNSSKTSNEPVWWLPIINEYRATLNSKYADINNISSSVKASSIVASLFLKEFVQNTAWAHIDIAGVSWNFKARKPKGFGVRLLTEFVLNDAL

inhibition, inactive:
Cc1ccc(NC(=O)CN2CCCCCC2)cc1Br 9.91%
Cc1cc(C(=O)CCl)c(C)n1-c1cccc(S(=O)(=O)N2CCOCC2)c1 1.27%
Cc1cc(C(=O)COc2ccccc2[N+](=O)[O-])c(C)n1-c1cccc(S(=O)(=O)N2CCOCC2)c1 2.08%
CCSC1=C(C#N)C(c2ccccc2Cl)C(C(=O)c2cccs2)C(O)(C(F)(F)F)N1 (centres undefined) -2.94%
CC(Sc1ccc2c(c1)OCCO2)C(=O)Nc1ccc(N2CCOCC2)cc1 (centres undefined) -0.69%
O=C(CSc1ccc2c(c1)OCCO2)Nc1ncc(Cl)cc1Cl 33.8%
CCCNC(=O)NC(=O)CSc1ccc2c(c1)OCCO2 -3.31%
CC(Sc1ccc2c(c1)OCCO2)C(=O)Nc1ccc2c(c1)OCO2 (centres undefined) 31.4%
CCOc1cc(S(=O)(=O)Nc2ccccc2CC)ccc1Cl 8.77%
Nc1nnc(SCC(=O)NN2C(=O)NC3(CCCCC3)C2=O)s1 28%
O=C(CSc1nnc(NC2CCCCC2)s1)NCc1ccco1 1.38%
O=C(CSc1nnc(NC2CCCCC2)s1)NC1CCS(=O)(=O)C1 (centres undefined) 11.6%
Cc1nnc(SCC(=O)NN2C(=O)NC3(CCCCC3)C2=O)s1 0.53%
Cn1nc(C(=O)NNc2c(F)c(F)cc(F)c2F)c2ccccc2c1=O 10.2%
Cc1ccccc1Nc1nc(N)nc(CSc2nnnn2-c2ccccc2)n1 2.91%
CCCCn1nc(C(=O)Nc2cc(S(=O)(=O)N(C)C)ccc2C)c2ccccc2c1=O 0.9%
CCCN(c1ccc(C(=O)OC)cc1)S(=O)(=O)c1ccccc1 -1.32%
O=C(CSc1nnc(NC(=O)CN2CCOCC2)s1)Nc1ccccc1 27.4%
CCc1ccc(Nc2nnc(SCC(=O)Nc3ccc(C(=O)O)cc3)s2)cc1 33%
Cc1cccc(C)c1NC(=O)CSc1nnc(NC(=O)CN2CCOCC2)s1 24.1%
Cc1cccc(NC(=O)CSc2nnc(NC(=O)CN3CCCCC3)s2)c1 52.7%
Cc1cccc(Nc2nnc(SCC(=O)Nc3cccc(S(=O)(=O)N4CCCCC4)c3)s2)c1 33.5%
CC(=O)c1ccc(NC(=O)CSc2nnc(NC(=O)CN3CCOCC3)s2)cc1 28.4%
O=C(NCCN1CCN(c2ccccc2)CC1)c1ccc(NC(=O)C2CCCO2)cc1 (centres undefined) -5.43%
CC1=CC(C2CC(=O)N(c3ccccc3C)C2=O)CC2C(=O)N(c3ccccc3C)C(=O)C12 (centres undefined) 3.8%
CC1=C(C(=O)OCC2CCCO2)C(c2ccncc2)C2=C(CC(C)(C)CC2=O)N1 (centres undefined) -16.9%
O=[N+]([O-])c1ccc2c(c1)C=C1CCCCC1(N1CCCCC1)O2 (centres undefined) 9.55%
COc1ccc(/C=C2\SC(=O)N(CCn3cnnn3)C2=O)cc1 -2.01%
O=C(CN1CCN(Cc2ccc(F)cc2Cl)C1=O)NCCc1ccccc1 8.72%
CC1CCCN(c2nc(NCc3ccco3)nc(N)c2[N+](=O)[O-])C1 (centres undefined) -3.16%
CCCC(=O)Nc1nnc(-c2ccco2)s1 -4.22%
O=C(CCc1nc2ccccc2[nH]c1=O)OCC(=O)c1cccc2ccccc12 -3.73%
CCCc1[nH]nc2c1C(/C(C)=C/c1ccccc1)C(C#N)=C(N)O2 (centres undefined) 6.81%
Cc1ccc(SCc2[nH]nc3c2C(c2ccco2)C(C#N)=C(N)O3)cc1 (centres undefined) 44.8%
C/C(=C\c1ccco1)C1C(C#N)=C(N)OC2=C1C(=O)CC(C)(C)C2 (centres undefined) 5.9%
Cc1[nH]nc2c1C(c1ccco1)C(C#N)=C(N)O2 (centres undefined) 6.22%
COc1cc(C(=O)NCC(c2cccnc2)N2CCN(c3ccc(F)cc3)CC2)cc(OC)c1OC (centres undefined) -0.25%
COc1ccc(CNC(=O)CN(Cc2ccccc2)S(=O)(=O)c2ccc(Cl)cc2)cc1 -4.99%
O=C(c1ccc2c(c1)OCO2)C1CCCN(C(=O)C2CCOCC2)C1 (centres undefined) -3.38%
COCCCNC(NC(=O)c1ccc(Br)cc1)C(Cl)(Cl)Cl (centres undefined) 0.25%
NC(=O)[C@@H]1CC2(CC(c3cccc(NC(=O)[C@H]4CCC(=O)N4)c3)=NO2)CN1C(=O)c1ccc(Cl)cc1 (some centres undefined) 11.6%
COc1ccccc1NC(=O)NCc1nc(-c2ccc(C(F)(F)F)cc2)no1 0.03%
COc1cc(OC)cc(C(=O)Nc2ccc([N+](=O)[O-])cn2)c1 1.24%
CN(C)c1ccc(C(=O)Nc2nnc(C3=COCCO3)o2)cc1 3.73%
C=CCOc1ccc(NC(=O)C2CC(=O)N(C(C)C)C2)cc1 (centres undefined) 27.3%
CCOc1ccc(NC(=O)C2CC(=O)N(C(C)C)C2)cc1 (centres undefined) 43.2%
CCOC(=O)c1c(C)n(C)c2ccc(OC(=O)c3ccc([N+](=O)[O-])cc3)cc12 -6.49%
COc1ccc(Cc2nnc(Nc3ccc(Cl)cc3)[nH]c2=O)cc1 -7.25%
CCCc1cc(=O)[nH]c(Nc2ccc(Cl)cc2)n1 1.52%
CC1(C(=O)O)CCC(C(=O)Nc2ccccc2)C1(C)C (centres undefined) 1.51%
COc1ccc(NC(=O)C2CCC(C)(C(=O)O)C2(C)C)cc1 (centres undefined) 14.3%
COc1cccc(NC(=O)c2ccc(NC(C)=O)cc2)c1 10.5%
COc1ccc2cc(CCNC(=O)C(C)C)c(=O)[nH]c2c1 9.03%
COc1ccc(NC(=O)CN2CCC(C)CC2)cc1 32.1%
CSc1ccc(Cl)c(C(=O)NCc2ccco2)c1 14.1%
CCCNC(=O)COC(=O)c1cc(SC)ccc1Cl 6.08%
Cc1ccc(N=Cc2cc(C)n(C3CCCC3)c2C)cc1 3.83%
O=C(Nc1cc(F)cc(F)c1)c1ccc(NCCc2ccccc2)c([N+](=O)[O-])c1 5.14%
C=CCOC(=O)C1=C(C)Nc2[nH]c(=O)[nH]c(=O)c2C1c1ccccc1 (centres undefined) 16.9%
